# Data from PMC7862700, “An all-to-all approach to the identification of sequence-specific readers for epigenetic DNA modifications on cytosine”.
# What was measured:
# Assay in all cases: DAPPL (digital affinity profiling via proximity ligation, sequencing); 10 mM Tris-HCl pH 7.5, 50 mM NaCl, 1 mM DTT, 4% glycerol, room temperature, 30 min; GST-TFs on glutathione beads, 16-mer random dsDNA library, 0.1% formaldehyde crosslink after washing; high values mean tight binding
# FEV = molecular target: T1, FEV (Homo sapiens, UniProt Q99581 1-238); details: protein: recombinant; tags: N-terminal GST; dsDNA, one strand shown
# T1 sequence: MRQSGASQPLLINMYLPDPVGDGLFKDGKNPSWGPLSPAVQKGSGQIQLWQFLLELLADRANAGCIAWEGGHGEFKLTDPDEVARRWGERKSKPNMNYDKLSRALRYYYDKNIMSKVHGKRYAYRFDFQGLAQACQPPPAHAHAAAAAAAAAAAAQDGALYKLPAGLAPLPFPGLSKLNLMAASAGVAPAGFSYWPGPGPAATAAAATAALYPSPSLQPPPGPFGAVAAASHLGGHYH
# Procedure, shortened: (§1)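 The binding signal reported is, for every hexamer, its read frequency for a factor over its read frequency for the tag-only sample. Reads came from pools of yeast-expressed, GST-fused human transcription factors on glutathione beads, barcoded with DNA and mixed with that sample, which were incubated with 200 nmole of a random double-stranded 16-mer DNA library in Tris/NaCl/DTT/glycerol buffer at room temperature for 30 min. After washing, the pools were crosslinked with 0.1% formaldehyde, proximity-ligated with BsaI/T4 ligase for 1 h at 37 °C, PCR-amplified and sequenced on an Illumina NextSeq500.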
# ETV5 = ETV5 (Homo sapiens, UniProt P41161 1-510); details: protein: recombinant; tags: N-terminal GST; dsDNA, one strand shown
# Procedure, shortened: as §1
# HSF1 = HSF1 (Homo sapiens, UniProt Q00613 1-529); details: protein: recombinant; tags: N-terminal GST; chain copies: 3; dsDNA, one strand shown
# Procedure, shortened: as §1
# SPIC = molecular target: T2, SPIC (Homo sapiens, UniProt Q8N5J4 1-248); details: protein: recombinant; tags: N-terminal GST; dsDNA, one strand shown
# T2 sequence: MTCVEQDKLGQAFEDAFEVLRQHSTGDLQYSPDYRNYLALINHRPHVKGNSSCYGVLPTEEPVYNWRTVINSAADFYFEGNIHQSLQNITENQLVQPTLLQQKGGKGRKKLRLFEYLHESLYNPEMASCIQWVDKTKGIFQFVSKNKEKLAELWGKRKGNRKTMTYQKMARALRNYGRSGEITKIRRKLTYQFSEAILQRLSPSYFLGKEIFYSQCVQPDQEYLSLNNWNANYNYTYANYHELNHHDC
# Procedure, shortened: as §1
# ELF4 = ELF4 (Homo sapiens, UniProt Q99607 1-663); details: protein: recombinant; tags: N-terminal GST; dsDNA, one strand shown
# Procedure, shortened: as §1
# ELK4 = molecular target: T3, ELK4 (Homo sapiens, UniProt P28324-2 1-405); details: protein: recombinant; tags: N-terminal GST; dsDNA, one strand shown
# T3 sequence: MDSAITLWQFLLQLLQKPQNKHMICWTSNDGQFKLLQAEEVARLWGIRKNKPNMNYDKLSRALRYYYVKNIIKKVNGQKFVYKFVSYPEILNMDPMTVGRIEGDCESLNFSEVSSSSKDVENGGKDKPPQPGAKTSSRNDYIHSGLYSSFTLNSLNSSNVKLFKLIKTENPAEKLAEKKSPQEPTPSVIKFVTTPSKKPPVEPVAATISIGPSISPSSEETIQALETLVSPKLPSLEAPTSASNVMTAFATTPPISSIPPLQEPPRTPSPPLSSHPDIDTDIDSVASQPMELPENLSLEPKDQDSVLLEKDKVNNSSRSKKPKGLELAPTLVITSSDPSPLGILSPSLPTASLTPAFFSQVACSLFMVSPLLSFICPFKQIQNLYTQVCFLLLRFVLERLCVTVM
# Procedure, shortened: as §1
# ETV2 = molecular target: T4, ETV2 (Homo sapiens, UniProt O00321 1-342); details: protein: recombinant; tags: N-terminal GST; dsDNA, one strand shown
# T4 sequence: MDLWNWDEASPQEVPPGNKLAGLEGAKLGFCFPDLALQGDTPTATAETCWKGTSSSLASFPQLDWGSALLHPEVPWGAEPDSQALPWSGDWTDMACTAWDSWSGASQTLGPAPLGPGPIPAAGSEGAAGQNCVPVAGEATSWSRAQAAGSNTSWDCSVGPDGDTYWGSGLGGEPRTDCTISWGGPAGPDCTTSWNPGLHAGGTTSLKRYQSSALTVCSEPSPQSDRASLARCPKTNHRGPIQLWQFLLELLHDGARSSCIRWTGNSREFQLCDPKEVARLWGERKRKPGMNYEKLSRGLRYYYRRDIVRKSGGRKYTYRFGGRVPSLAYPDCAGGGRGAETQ
# Procedure, shortened: as §1
# ELF3 = molecular target: T5, ELF3 (Homo sapiens, UniProt P78545 1-371); details: protein: recombinant; tags: N-terminal GST; dsDNA, one strand shown
# T5 sequence: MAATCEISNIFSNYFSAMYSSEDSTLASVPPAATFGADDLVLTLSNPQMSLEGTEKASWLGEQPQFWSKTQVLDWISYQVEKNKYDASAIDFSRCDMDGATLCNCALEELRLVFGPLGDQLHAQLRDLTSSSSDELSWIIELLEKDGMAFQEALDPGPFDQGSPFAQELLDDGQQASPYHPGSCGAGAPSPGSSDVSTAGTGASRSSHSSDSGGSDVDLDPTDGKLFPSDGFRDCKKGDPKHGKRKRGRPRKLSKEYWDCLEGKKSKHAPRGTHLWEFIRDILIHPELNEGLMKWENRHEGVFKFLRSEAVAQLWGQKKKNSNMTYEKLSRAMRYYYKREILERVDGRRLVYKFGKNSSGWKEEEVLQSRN
# Procedure, shortened: as §1
# CRX = CRX (Homo sapiens, UniProt O43186 1-299); details: protein: recombinant; tags: N-terminal GST; dsDNA, one strand shown
# Procedure, shortened: as §1
# ETV1 = ETV1 (Homo sapiens, UniProt P50549 1-477); details: protein: recombinant; tags: N-terminal GST; dsDNA, one strand shown
# Procedure, shortened: as §1
# ERF = molecular target: T6, ERF (Homo sapiens, UniProt P50548 1-548); details: protein: recombinant; tags: N-terminal GST; dsDNA, one strand shown
# T6 sequence: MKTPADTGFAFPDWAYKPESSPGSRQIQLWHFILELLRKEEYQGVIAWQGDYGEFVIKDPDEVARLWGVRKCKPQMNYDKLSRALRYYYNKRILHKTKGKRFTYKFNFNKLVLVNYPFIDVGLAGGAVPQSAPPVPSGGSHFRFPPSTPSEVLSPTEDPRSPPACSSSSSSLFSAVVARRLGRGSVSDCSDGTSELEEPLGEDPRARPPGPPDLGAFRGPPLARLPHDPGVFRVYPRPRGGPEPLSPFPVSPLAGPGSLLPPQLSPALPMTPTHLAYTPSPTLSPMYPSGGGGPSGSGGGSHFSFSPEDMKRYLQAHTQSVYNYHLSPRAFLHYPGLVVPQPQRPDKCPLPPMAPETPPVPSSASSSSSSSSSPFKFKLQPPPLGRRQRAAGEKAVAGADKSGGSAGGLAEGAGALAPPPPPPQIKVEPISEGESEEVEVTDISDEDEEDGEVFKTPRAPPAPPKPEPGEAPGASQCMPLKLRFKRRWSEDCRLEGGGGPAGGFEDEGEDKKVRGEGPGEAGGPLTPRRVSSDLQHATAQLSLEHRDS
# Procedure, shortened: as §1
# ETV3L = molecular target: T7, ETV3L (Homo sapiens, UniProt Q6ZN32 1-361); details: protein: recombinant; tags: N-terminal GST; dsDNA, one strand shown
# T7 sequence: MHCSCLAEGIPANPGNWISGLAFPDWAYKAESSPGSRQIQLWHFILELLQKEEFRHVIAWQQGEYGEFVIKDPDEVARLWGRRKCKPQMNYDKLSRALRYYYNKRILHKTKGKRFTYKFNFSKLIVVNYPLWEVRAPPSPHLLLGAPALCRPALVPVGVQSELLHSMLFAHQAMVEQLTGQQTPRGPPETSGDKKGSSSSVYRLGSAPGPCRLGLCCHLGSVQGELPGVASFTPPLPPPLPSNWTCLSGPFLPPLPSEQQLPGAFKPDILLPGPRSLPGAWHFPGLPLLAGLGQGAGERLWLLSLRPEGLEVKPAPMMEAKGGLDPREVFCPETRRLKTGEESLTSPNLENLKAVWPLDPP
# Procedure, shortened: as §1
# ETS2 = molecular target: T8, ETS2 (Homo sapiens, UniProt P15036 1-469); details: protein: recombinant; tags: N-terminal GST; dsDNA, one strand shown
# T8 sequence: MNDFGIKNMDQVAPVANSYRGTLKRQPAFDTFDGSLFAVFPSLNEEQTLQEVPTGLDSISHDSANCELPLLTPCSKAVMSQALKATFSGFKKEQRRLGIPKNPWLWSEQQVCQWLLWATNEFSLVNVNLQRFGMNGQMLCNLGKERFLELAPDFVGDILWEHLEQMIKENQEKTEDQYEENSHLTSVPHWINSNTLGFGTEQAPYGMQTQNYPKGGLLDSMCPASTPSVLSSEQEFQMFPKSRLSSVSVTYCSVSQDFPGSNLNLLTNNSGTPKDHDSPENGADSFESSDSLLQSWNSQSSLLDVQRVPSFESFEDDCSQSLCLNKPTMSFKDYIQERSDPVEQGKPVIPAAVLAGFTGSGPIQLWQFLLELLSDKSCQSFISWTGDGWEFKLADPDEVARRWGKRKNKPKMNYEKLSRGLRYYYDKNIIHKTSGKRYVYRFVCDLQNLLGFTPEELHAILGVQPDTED
# Procedure, shortened: as §1
# SPDEF = molecular target: T9, SPDEF (Homo sapiens, UniProt O95238 1-335); details: protein: recombinant; tags: N-terminal GST; dsDNA, one strand shown
# T9 sequence: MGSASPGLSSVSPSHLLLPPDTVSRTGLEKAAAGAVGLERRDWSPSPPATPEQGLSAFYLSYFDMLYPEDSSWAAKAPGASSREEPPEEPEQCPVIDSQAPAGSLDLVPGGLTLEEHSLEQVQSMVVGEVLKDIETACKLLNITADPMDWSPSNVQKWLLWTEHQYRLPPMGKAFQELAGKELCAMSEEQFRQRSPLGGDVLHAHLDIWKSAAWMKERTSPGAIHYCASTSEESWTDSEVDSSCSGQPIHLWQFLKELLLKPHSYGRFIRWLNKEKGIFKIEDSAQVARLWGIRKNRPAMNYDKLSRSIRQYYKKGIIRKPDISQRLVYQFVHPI
# Procedure, shortened: as §1
# ETV7 = molecular target: T10, ETV7 (Homo sapiens, UniProt Q9Y603 1-341); details: protein: recombinant; tags: N-terminal GST; dsDNA, one strand shown
# T10 sequence: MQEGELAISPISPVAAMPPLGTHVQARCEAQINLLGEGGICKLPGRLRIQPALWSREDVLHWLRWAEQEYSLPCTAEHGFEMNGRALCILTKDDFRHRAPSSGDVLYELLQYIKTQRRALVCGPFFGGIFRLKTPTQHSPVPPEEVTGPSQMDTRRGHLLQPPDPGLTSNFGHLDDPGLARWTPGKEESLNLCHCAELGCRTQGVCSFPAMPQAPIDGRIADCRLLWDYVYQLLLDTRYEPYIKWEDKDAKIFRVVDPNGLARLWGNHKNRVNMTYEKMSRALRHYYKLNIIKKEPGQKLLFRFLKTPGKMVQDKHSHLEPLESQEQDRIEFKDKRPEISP
# Procedure, shortened: as §1
# ELF5 = molecular target: T11, ELF5 (Homo sapiens, UniProt Q9UKW6-2 1-255); details: protein: recombinant; tags: N-terminal GST; dsDNA, one strand shown
# T11 sequence: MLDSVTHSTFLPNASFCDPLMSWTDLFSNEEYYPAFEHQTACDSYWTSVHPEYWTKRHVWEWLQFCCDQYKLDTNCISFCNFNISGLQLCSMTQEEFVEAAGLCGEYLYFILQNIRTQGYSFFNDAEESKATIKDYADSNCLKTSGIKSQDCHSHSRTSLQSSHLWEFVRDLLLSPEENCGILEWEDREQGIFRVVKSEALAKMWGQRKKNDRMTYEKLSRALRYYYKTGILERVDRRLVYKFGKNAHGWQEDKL
# Procedure, shortened: as §1
# ETV3 = molecular target: T12, ETV3 (Homo sapiens, UniProt P41162-2 1-143); details: protein: recombinant; tags: N-terminal GST; dsDNA, one strand shown
# T12 sequence: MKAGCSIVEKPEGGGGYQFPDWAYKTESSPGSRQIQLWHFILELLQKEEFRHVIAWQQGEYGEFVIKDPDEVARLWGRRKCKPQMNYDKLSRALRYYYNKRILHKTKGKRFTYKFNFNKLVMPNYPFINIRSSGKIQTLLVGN
# Procedure, shortened: as §1
# ETV6 = ETV6 (Homo sapiens, UniProt P41212 1-452); details: protein: recombinant; tags: N-terminal GST; dsDNA, one strand shown
# Procedure, shortened: as §1
# CRX, sequence (O43186 whole entry): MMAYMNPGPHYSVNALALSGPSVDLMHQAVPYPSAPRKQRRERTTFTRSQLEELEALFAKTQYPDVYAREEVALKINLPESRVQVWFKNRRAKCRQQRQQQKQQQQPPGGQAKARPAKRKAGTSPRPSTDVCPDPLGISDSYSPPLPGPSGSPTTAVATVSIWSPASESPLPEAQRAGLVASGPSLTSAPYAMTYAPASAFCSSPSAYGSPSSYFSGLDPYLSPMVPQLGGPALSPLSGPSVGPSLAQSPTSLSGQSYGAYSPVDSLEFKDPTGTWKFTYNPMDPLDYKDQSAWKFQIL
# HSF1, sequence (Q00613 whole entry): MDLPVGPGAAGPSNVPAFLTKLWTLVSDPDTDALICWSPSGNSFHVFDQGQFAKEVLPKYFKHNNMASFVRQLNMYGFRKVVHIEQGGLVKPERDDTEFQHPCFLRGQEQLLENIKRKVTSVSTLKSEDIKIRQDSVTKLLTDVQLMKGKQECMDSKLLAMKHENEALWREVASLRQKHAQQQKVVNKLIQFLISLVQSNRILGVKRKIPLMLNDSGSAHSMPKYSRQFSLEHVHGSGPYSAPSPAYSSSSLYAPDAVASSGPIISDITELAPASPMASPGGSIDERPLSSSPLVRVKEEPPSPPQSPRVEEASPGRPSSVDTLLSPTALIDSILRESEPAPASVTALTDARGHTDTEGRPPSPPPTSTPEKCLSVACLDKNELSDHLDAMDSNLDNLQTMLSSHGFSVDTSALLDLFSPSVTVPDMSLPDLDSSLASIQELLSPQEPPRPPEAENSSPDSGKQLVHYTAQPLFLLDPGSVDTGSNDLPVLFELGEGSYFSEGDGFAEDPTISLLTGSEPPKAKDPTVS
# ETV5, sequence (P41161 whole entry): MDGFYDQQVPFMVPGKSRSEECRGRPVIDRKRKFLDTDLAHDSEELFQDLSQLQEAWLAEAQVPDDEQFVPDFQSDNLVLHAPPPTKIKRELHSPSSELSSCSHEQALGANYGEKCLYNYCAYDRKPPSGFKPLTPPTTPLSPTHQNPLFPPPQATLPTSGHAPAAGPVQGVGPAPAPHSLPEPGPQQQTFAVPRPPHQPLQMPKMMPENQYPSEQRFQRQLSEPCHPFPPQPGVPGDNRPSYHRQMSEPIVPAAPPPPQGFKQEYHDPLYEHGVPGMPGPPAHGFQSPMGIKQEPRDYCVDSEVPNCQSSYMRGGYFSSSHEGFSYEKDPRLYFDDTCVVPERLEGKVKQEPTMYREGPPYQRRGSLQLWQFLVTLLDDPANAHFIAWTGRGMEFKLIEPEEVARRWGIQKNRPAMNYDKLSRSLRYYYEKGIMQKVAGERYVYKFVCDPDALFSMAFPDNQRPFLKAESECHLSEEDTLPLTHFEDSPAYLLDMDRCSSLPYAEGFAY
# ELF4, sequence (Q99607 whole entry): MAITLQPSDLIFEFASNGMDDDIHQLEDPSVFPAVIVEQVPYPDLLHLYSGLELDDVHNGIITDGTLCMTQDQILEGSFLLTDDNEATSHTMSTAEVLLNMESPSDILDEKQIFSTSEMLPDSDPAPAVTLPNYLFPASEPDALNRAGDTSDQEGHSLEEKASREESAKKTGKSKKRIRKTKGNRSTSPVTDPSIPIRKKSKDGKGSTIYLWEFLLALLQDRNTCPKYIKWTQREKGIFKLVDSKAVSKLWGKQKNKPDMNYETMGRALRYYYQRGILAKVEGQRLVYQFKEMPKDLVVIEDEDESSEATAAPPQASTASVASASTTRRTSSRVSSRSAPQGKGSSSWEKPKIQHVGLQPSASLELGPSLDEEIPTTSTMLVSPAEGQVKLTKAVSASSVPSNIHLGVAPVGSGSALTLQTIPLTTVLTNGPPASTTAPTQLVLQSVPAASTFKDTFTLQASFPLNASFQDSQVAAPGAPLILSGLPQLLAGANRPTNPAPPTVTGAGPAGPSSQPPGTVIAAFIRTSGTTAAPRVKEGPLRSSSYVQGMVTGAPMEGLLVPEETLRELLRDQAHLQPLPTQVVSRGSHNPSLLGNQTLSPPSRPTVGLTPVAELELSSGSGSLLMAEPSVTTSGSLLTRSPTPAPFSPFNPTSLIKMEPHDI
# ETV1, sequence (P50549 whole entry): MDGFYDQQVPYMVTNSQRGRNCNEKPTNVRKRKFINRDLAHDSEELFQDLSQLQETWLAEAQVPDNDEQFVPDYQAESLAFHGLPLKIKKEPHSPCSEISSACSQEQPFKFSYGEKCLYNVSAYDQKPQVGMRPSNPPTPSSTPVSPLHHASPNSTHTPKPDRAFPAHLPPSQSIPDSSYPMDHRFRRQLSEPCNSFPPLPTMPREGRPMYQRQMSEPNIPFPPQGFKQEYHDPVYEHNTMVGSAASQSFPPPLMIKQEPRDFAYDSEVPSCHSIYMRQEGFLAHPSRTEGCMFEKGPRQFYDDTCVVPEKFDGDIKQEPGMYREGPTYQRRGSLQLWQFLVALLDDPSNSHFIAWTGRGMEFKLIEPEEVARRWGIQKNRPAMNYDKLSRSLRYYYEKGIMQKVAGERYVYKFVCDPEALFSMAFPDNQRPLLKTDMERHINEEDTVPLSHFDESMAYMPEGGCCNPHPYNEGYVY
# ETV6, sequence (P41212 whole entry): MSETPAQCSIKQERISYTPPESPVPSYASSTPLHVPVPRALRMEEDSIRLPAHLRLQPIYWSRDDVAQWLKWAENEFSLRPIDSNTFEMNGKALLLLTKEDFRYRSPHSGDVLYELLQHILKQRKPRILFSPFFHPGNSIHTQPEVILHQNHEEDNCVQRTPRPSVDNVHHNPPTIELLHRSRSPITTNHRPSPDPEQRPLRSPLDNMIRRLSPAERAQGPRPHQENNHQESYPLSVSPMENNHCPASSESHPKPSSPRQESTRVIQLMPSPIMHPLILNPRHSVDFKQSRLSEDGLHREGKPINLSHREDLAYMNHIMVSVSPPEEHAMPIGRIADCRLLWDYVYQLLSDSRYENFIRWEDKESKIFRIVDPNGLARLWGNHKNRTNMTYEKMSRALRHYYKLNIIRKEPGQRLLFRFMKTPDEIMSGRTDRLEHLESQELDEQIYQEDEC
sequence,measurement,setting,value
TTTACT,binding signal,FEV,"1.41 fold enrichment (6-mer frequency, TF over GST control)"
same,binding signal,ETV5,"1.44 fold enrichment (6-mer frequency, TF over GST control)"
same,binding signal,HSF1,"1.69 fold enrichment (6-mer frequency, TF over GST control)"
same,binding signal,SPIC,"1.44 fold enrichment (6-mer frequency, TF over GST control)"
same,binding signal,ELF4,"1.5 fold enrichment (6-mer frequency, TF over GST control)"
same,binding signal,ELK4,"1.66 fold enrichment (6-mer frequency, TF over GST control)"
same,binding signal,ETV2,"1.29 fold enrichment (6-mer frequency, TF over GST control)"
same,binding signal,ELF3,"1.65 fold enrichment (6-mer frequency, TF over GST control)"
same,binding signal,CRX,"1.95 fold enrichment (6-mer frequency, TF over GST control)"
same,binding signal,ETV1,"1.48 fold enrichment (6-mer frequency, TF over GST control)"
same,binding signal,ERF,"1.3 fold enrichment (6-mer frequency, TF over GST control)"
same,binding signal,ETV3L,"1.42 fold enrichment (6-mer frequency, TF over GST control)"
same,binding signal,ETS2,"1.44 fold enrichment (6-mer frequency, TF over GST control)"
same,binding signal,SPDEF,"1.44 fold enrichment (6-mer frequency, TF over GST control)"
same,binding signal,ETV7,"1.57 fold enrichment (6-mer frequency, TF over GST control)"
same,binding signal,ELF5,"1.36 fold enrichment (6-mer frequency, TF over GST control)"
same,binding signal,ETV3,"1.53 fold enrichment (6-mer frequency, TF over GST control)"
same,binding signal,ETV6,"1.44 fold enrichment (6-mer frequency, TF over GST control)"
